According to the supplement of paper PMC7156485:

Tested on: HCC1569
Test: H1.0 immunofluorescence intensity relative to DMSO (% of DMSO); higher = stronger H1.0 induction, active = 140 or more
Details: concentration: 10 µM; 24 h
Procedure, shortened: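 HCC1569 and TDF cells were seeded at 800 per well in 384-well plates in RPMI with 10% FBS and treated with compounds at 10 µM for 24 h at 37 °C, in triplicate. After fixation in 3.7% formaldehyde, cells were stained with a rabbit anti-H1.0 antibody, an AlexaFluor 647 secondary and DAPI, and six fields per well were imaged at ×10. H1.0 nuclear intensity or cell number is given as percent of the plate control, using the median of replicates, with HCC1569 values smoothed for positional effects.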
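Also: TDF is a line of transformed human dermal fibroblasts of mesenchymal origin.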

H1.0 immunofluorescence intensity, active:
C=C1C(=O)OC2C1CCC(C)=CCCC1(C)OC21 (stereo not drawn) [Parthenolide] 149, COc1cccc2c1C(=O)c1c(O)c3c(c(O)c1C2=O)CC(O)(C(C)=O)CC3OC1CC(N)C(O)C(C)O1 (stereo not drawn) [Daunorubicin] 1730

H1.0 immunofluorescence intensity, inactive:
COC(=O)C1C(O)CCC2CN3CCc4c([nH]c5ccccc45)C3CC21.Cl (stereo not drawn) [Yohimbine hydrochloride] 107, Cl.NC(N)=NC(=O)Cc1c(Cl)cccc1Cl [Guanfacine.HCl] 107, COC(=O)[C@@H](N)CSCC=C(C)CCC=C(C)CCC=C(C)C [S-Farnesyl-L-cysteine methylester] 103, CCCCCCCCCCCC=CCCCCCC(=O)O [7(Z)-Nonadecenoic acid] 96.9, CCOC(=O)CN1C(=O)c2ccc3c4c(ccc(c24)C1=O)C(=O)N(CC(=O)OCC)C3=O 100, NS(=O)(=O)c1cc(C(=O)O)c(NCc2ccco2)cc1Cl [Furosemide] 100, COc1cc(C2CC(=O)c3c(O)cc(O)cc3O2)ccc1O (stereo not drawn) [Homoeriodictyol] 88.7, COc1cc2c(N3CCN(C(=O)Nc4ccc(OC(C)C)cc4)CC3)ncnc2cc1OCCCN1CCCCC1 [Tandutinib] 99.5, CN(C)CCCOC1C(C(O)CO)OC2OC(C)(C)OC21.Cl (stereo not drawn) [Amiprilose hydrochloride] 91.5, Cc1cc(C(=O)Nc2cccc(C(=O)Nc3cccc(C(F)(F)F)c3)c2)on1 113, CCOc1ccc2ccc(=O)oc2c1 [7-ethoxy-2H-chromen-2-one] 103, N#Cc1c(N(CC(=O)[O-])CC(=O)[O-])sc(C(=O)[O-])c1CC(=O)[O-].[Sr+2].[Sr+2] 105, CN(C)[C@@H]1CCc2[nH]c3ccc(NC(=O)c4ccc(F)cc4)cc3c2C1.Cl 114, NC/C=C\C(=O)O [cis-4-Aminocrotonic acid] 88.1, COC(=O)N=NC=C1C=[N+]([O-])c2ccccc2N1O [Carbadox] 92.8, COCCOC(=O)C1=C(C)NC(C)=C(C(=O)OC(C)C)C1c1cccc([N+](=O)[O-])c1 (stereo not drawn) [Nimodipine] 104, COc1ccc(C2(C#N)CCC(C(=O)O)CC2)cc1OC1CCCC1 (stereo not drawn) 90.2, CCCCCCCCCCCCCCC(C(=O)O)=C(C)C(=O)O [Chaetomellic acid A] 100, C[N+](C)(C)C(Cc1c[nH]c(=S)[nH]1)C(=O)[O-] (stereo not drawn) [Ergothioneine] 99.9, CCc1[nH]c(-c2ccc(OC)cc2)nc1-c1ccncc1 120, N#Cc1cc2nc([O-])c([O-])nc2cc1[N+](=O)[O-].[Na+].[Na+] [CNQX disodium] 101, CCC(=O)N1CCN(C(=O)c2ccccc2)CC1 89.3, CC(CC(c1ccccc1)c1ccccc1)NC(C)(C)C.Cl (stereo not drawn) [N-(tert-butyl)-4,4-diphenyl-2-butanamine hydrochloride] 101, CCCCC#Cc1nc(N)c2ncn(C3OC(C(=O)NCC)C(O)C3O)c2n1 (stereo not drawn) 110, CC(Cc1ccccc1)(NC(=O)CN)c1ccccc1.Cl (stereo not drawn) 91.3, COc1ccc(CNC(=O)c2sc3nc(C)cc(C)c3c2N)cc1 101
